The text below walks through data of PubChem BioAssay AID493168 (National Center for Advancing Translational Sciences (NCATS), 2011).

SMILES strings stand for the structures. Inconclusive results are not listed. Where a call stands in place of a potency, no number is given. The source made the active and inactive calls. Calls come from the whole dose curve; as a rule, active = well fitted inhibition curve with a large enough effect; inconclusive = small, poorly fitted or top-dose-only effect, or effect the other way; inactive = flat fitted curve, though single readings scatter.
Potency is the fitted concentration of half-maximal effect.

Chain of Ubiquitin carboxyl-terminal hydrolase 2 (Homo sapiens) (O75604 whole entry, looked up): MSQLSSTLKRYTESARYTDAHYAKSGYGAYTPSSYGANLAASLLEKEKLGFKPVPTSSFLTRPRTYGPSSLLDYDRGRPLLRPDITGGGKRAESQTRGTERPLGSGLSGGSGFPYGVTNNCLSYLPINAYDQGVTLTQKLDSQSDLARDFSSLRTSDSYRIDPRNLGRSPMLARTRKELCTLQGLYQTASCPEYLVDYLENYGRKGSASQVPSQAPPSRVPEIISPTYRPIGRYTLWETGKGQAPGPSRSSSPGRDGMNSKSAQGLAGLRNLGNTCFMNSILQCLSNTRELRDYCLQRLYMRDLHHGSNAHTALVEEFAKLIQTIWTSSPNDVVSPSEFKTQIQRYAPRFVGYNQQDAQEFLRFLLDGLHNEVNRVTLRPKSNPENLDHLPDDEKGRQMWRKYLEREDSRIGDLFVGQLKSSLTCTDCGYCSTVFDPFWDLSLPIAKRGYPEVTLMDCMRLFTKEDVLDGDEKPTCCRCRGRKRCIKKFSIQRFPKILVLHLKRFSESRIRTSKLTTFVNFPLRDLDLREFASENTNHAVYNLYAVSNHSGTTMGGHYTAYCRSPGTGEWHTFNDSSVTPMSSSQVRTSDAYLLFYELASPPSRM

The experiment concerns the target Ubiquitin carboxyl-terminal hydrolase 2 (Homo sapiens) (UniProt O75604). Description: Confirmation Assay for Inhibitors of Ubiquitin-specific Protease USP2a Using CHOP2 as the Reporter. Note: nearly all actives have a fitted effect of over 55% in size. As to conditions: USP2 core, Ub-CHOP2 coupled reporter fluorescence; series mostly up to 38.3 µM. In short, it runs like this:
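Ub-CHOP2 cleavage coupled to reporter activation was read by fluorescence after 60 min at RT, with 25 nM final Ub-CHOP2 and substrate. Enzyme (10 nM final USP2 core) first sat 30 min with compound; data were normalized to NEM and fitted to concentration-response curves.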
Regarding `O=C(CSCc1cnn(-c2ccccc2)c1-n1cccc1)NCC1CCCO1` (stereo not given), the Potency result is “inactive”. The same measure for `Cc1cc(C)n2nc(S(=O)(=O)NCCc3ccccc3)nc2n1`: “inactive”.

With `Cc1cc(-c2csc(NC(=O)c3ccc(=O)[nH]c3)n2)c(C)n1Cc1ccccc1`, the Potency result was “inactive”. On to `CCOc1ccc(C=NNc2ccc(S(=O)(=O)Nc3ccccc3C(=O)O)cc2[N+](=O)[O-])cc1`, for which the Potency was 7.36 µM (active). As to `Cn1c2ccccc2c2nnc(SC3CCOC3=O)nc21` (stereo not given), the Potency entry was “inactive”.

For `CCOc1ccc(S(=O)(=O)N(CC(=O)O)c2ccccc2)cc1`, the Potency entry is “inactive”. For the molecule `COc1cccc(/C=N/n2c(SC)nnc2-c2ccccc2)c1O`, the Potency entry was “inactive”.

In the case of `C=CCn1c(NCc2cc(C)ccc2O)nc2ccccc21`, the Potency entry was “inactive”. As for `O=S(=O)(Nc1cccc(-c2cn3c(n2)SCC3)c1)c1ccc(F)cc1F`, the Potency result was “inactive”. As for `O=C(N/N=C/c1ccc(F)cc1)c1cc(-c2ccco2)nc2ccccc12`, the Potency was 18.5 µM (active). `CN(C)CCCN1C(=O)C(=O)/C(=C(/O)c2ccncc2)C1c1cccnc1` (stereo not given): the Potency entry is “inactive”.

For the molecule `Fc1ccc(-c2nnn(Cc3nc4ccccc4s3)n2)cc1`, the Potency result was “inactive”. For the molecule `CCCCOC1(c2ccccc2)NC(=S)NN=C1c1ccccc1` (stereo not given), the Potency entry was “inactive”.

In the case of `Cc1cc(=O)n2[nH]c(-c3sccc3-n3c(C)ccc3C)cc2n1`, the Potency result is “inactive”. For the molecule `COc1ccc(S(=O)(=O)N2CCCCC2)cc1NC(=O)Cc1c[nH]c2ccccc12`, the Potency result was “inactive”. The same measure for `O=C(c1ccccc1)N1CCN(C(=O)N2CCCCC2)CC1`: “inactive”; for `CCCSCCCNC(=O)CC1Oc2ccccc2NC1=O` (stereo not given): “inactive”; for `CN(C)c1cccc(C(=O)NNC(=O)C23CC4CC(CC(C4)C2)C3)c1`: “inactive”.

Consider `CCC1=[N+](CC(=O)c2ccc(Br)cc2)CCn2c(C)ccc21`, for which the Potency entry was “inactive”. For `CN(C)c1ccc(NC(=O)CSCc2nc3c(nnn3Cc3ccc(F)cc3)c(=O)[nH]2)cc1`, the Potency entry was “inactive”. On to `COc1ccc2nc(C)cc(SCC(=O)N/N=C/c3c(OC)ccc4ccccc34)c2c1`, for which the Potency result was “inactive”. As for `CN(C)C=Nc1ncc2c3ccccc3n(CCN(C)C)c2c1C#N`, the Potency entry is “inactive”.

Consider `O=C(N/N=C/C=C/c1ccccc1)c1ccncc1`, for which the Potency entry is “inactive”.

In the case of `CCOC(=O)c1c(NC(C)=O)sc2c1CCCNC2=O`, the Potency result is “inactive”. The same measure for `CCOC(=O)c1ccc(NC(=O)C2=C(C)Nc3nc(CCCO)nn3C2c2cccc(C)c2)cc1` (stereo not given): “inactive”. The same measure for `Cc1ccc(C(=O)c2coc3c2C(=O)C(=O)c2ccccc2-3)cc1`: “inactive”; for `O=C(c1ccccc1)c1ccc2nc(-c3ccco3)c(-c3ccco3)nc2c1`: “inactive”; for `CCCCC(OC(=O)c1cc2occc2n1C)C(=O)NCC1CCCO1` (stereo not given): “inactive”. Consider `COc1ccc(S(=O)(=O)NCCSCc2ccco2)cc1OC`, for which the Potency result is “inactive”. The same measure for `CN(CC(=O)Nc1cccc2ccccc12)C(=O)c1ccc(NC(=O)CC#N)cc1`: “inactive”; for `COc1ccc(-n2c(=S)[nH]c3cc(C(=O)Nc4cc(OC)c(OC)c(OC)c4)ccc3c2=O)c(OC)c1`: “inactive”.

As for `Cc1ccc(NC(=O)CCC(=O)OC(C)C(=O)c2ccccc2)cc1` (stereo not given), the Potency entry was “inactive”. Take `CCn1c(COc2ccccc2)nnc1SCC(=O)CC(=O)Nc1ccccc1OC`: the Potency entry is “inactive”. On to `Cn1c(=O)c(C(=O)Nc2ncccc2O)c(O)c2ccccc21`, for which the Potency entry was “inactive”. The same measure for `O=C(CN1C(=O)/C(=C2\SC(=S)N(CCS(=O)(=O)O)C2=O)c2ccccc21)Nc1cccc(Br)c1`: 5.21 µM (active); for `CC1(C)CC(=O)C2=C(C1)Oc1ncn(CCCO)c(=N)c1C2c1ccccc1` (stereo not given): “inactive”.

Turning to `Cc1ccc(/C=C/S(=O)(=O)N2CCC(C(=O)O)CC2)cc1`, the Potency entry is “inactive”.

Take `Cc1noc(/C=C/c2ccco2)c1S(=O)(=O)N1CCC(C(=O)N(C)Cc2ccccc2)CC1`: the Potency was 14.7 µM (active).

In the case of `CCN(CC)S(=O)(=O)c1ccc(Cl)c(NC(=O)COC(=O)c2c(C)noc2C)c1`, the Potency result was “inactive”. Take `O=C(COc1ccccc1)NCCSc1ccccc1`: the Potency entry was “inactive”.
